Bioassay records deposited in PubChem BioAssay by National Center for Advancing Translational Sciences (NCATS).
Mito fusion yeast: qHTS Assay for Small Molecule Inhibitors of Mitochondrial Division or Activators of Mitochondrial Fusion; S. cerevisiae fusion-defective mutant growth rescue, CellTiterGlo 48 h; 320,000 tested, 0.23% active; AID 485298, 2010; Potency, µM (series often up to 46.1 µM), usual class: activators; further: nearly all actives have a fitted effect of over 45% in size
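Yeast fusion mutant, YPEG (non-fermentable carbon), compound, 48 h at 37C non-permissive; CellTiterGlo added, 10 min RT, luminescence read. Rescued growth = division inhibition.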
A-T KAP1 phos: qHTS Assay for Identifying a Potential Treatment of Ataxia-Telangiectasia | Potency, µM (series often up to 57.5 µM), hits mostly activators | 320,000 tested, 0.19% active | AID 485349, 2010 | F2112 A-T fibroblasts, KAP-1 phosphorylation AlphaLISA; neocarzinostatin DNA damage 30 min before lysis; further: nearly all actives have a fitted effect of over 45% in size
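ATM-like activity read as KAP-1 phosphorylation via AlphaLISA donor/acceptor antibody pairs after lysis and 6 hr at 25C. Cells were ATM-null patient fibroblasts (F2112, hTERT), dosed 60 min, then exposed to the DSB inducer NCS for 30 min.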
SW480 rereplic: A quantitative high throughput screen for small molecules that induce DNA re-replication in SW480 colon adenocarcinoma cells. SW480 DNA re-replication, Hoechst DNA content imaging, 48 h. Potency, µM (series often up to 46.1 µM), most hits filed as activators. 340,000 tested, 1.8% active; further: nearly all actives have a fitted effect of over 55% in size
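Cells (250 per well) received 23 nL compound or DMSO by pin tool and were kept 48 hr at 37 C, 5% CO2. Nuclei were then stained with Hoechst for 40 min and scanned for DNA content.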
a7 integrin act: qHTS for Activators of Integrin-Mediated Alleviation for Muscular Dystrophy; 350,000 tested, 0.064% active; Potency, µM (titrated, usually from 38.3 µM), usual class: activators; alpha7betagal myoblasts, beta-gal FDG fluorescence, 48 h; further: nearly all actives have a fitted effect of over 60% in size
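alpha7betagal+/- myoblasts (passage 13, 250/well) treated 48 h at 37C with compounds at 1:260 dilution of DMSO stock. Lysed, then beta-galactosidase activity read as FDG fluorescence (ex 480/em 540) after 30 min, with pre-read for autofluorescence.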
MCF10A rerep: A quantitative high throughput screen for small molecules that induce DNA re-replication in MCF 10a normal breast cells. AID 624296, 2012. Potency, µM (top dose mostly 46.1 µM), usual class: activators. 350,000 tested, 2.9% active. MCF 10A DNA re-replication, Hoechst nuclear intensity, 48 h; further: nearly all actives have a fitted effect of over 50% in size
A number is an active result; n = inactive; u = inconclusive; x = no result given; [ ] = another dose, or the depositor's remark. Compounds with a hit are over-represented: about 4.2% of the library has one in this group of screens. The call rests on the fitted dose curve; in most records, active means well fitted activation curve with a large enough effect; inconclusive means small, poorly fitted or top-dose-only effect; inactive means no such curve, though single readings can be large or run the other way.

SMILES	Mito fusion yeast	A-T KAP1 phos	SW480 rereplic	a7 integrin act	MCF10A rerep
O=C1c2ccccc2C(=O)N1CCCc1cn(C[C@H]2CC[C@H](Cn3cc(CCCN4C(=O)c5ccccc5C4=O)nn3)O2)nn1	x	n	n	n	n
O=C(NNc1nc2ccc(Cl)cc2s1)c1cc(-c2cccs2)nc2ccccc12	n	n	u	n	18µM
COc1ccc(/C=C/C(=O)N(CCC(N)=O)c2ccccc2)cc1S(=O)(=O)N1CCOCC1	n	n	4.6µM	n	n
C=C(NC(=O)C(=C)NC(=O)c1csc(C2=NC3c4csc(n4)C4NC(=O)c5csc(n5)C([C@@](C)(O)C(C)O)NC(=O)C5CSC(=N5)/C(=C\C)NC(=O)C(C(C)O)NC(=O)c5csc(n5)[C@]3(CC2)NC(=O)C(C)NC(=O)C(=C)NC(=O)C(C)NC(=O)C(C(C)CC)NC2C=Cc3c(C(C)O)cc(nc3C2O)C(=O)OC4C)n1)C(N)=O (stereo partly drawn)	n	n	x	x	x
O=C(NCC1OCCc2ccccc21)c1cc(COc2c(F)cccc2F)on1 (stereo not drawn)	n	n	n	n	n
Cc1cc(C)cc(NC(=O)CCn2c(=O)c3cccn3c3ccccc32)c1	n	n	n	n	8.2µM
Cc1ccc(C)c(NC(=O)CSc2nc3nc(-c4cccs4)cc(C(F)(F)F)c3c(=O)[nH]2)c1	n	n	n	n	21µM
CCCCCCSc1cc(-c2nc3cc(C)ccn3c2NCCCC)ccc1OC	n	n	n	n	u
CC(C)C[C@@H](CNCC(=O)[C@H](Cc1c[nH]c2ccccc12)NC(=O)c1[nH]cnc1C(=O)N[C@@H](C)CN)NC(=O)c1nc[nH]c1C(=O)N[C@@H](C)C(=O)O	x	x	n	n	n
CC(OC(=O)C1CCN(S(=O)(=O)c2ccc3c(c2)OCCO3)CC1)C(=O)NC1(C#N)CCCCC1 (stereo not drawn)	x	x	n	n	n
CCOc1ccccc1N1CCN(C(=O)C2c3ccccc3Oc3ccccc32)CC1	n	n	16µM	n	6.5µM
CCOc1ccccc1OCC(=O)NCc1ccco1	n	n	n	n	16µM
CCOc1ccccc1N1CCN(C(=O)c2ccccc2)CC1	n	n	n	n	n
O=C(NCc1ccc(F)cc1)C(Cc1ccccc1)n1cccc1 (stereo not drawn)	n	n	n	n	n
COC(=O)c1c(NC(=O)CC2SC(N)=NC2=O)sc2c1CCC(C(C)(C)C)C2 (stereo not drawn)	n	n	n	n	23.1µM
Cc1cccc2c1-c1sc(C(=O)NCCCN3CCCC(C)C3)cc1CO2 (stereo not drawn)	n	n	18µM	n	23µM
CCCCCCCCC1=NCCc2c1[nH]c1ccccc21	n	u	u	n	12µM
COc1cc2c(cc1OC)C(C1C(=O)CCCC1=O)N(C(=O)CCl)CC2 (stereo not drawn)	n	n	n	n	n
CC(C)Oc1ccc(S(=O)(=O)N2CCOCC2)cc1NC(=O)CCCSc1ccccc1	n	n	n	n	n
C[C@H](CO)N1C[C@H](C)[C@@H](CN(C)S(C)(=O)=O)Oc2c(NC(=O)Cc3ccccc3)cccc2C1=O	x	n	0.12µM	n	n
CC(C)c1ccc(NC(=O)c2ccc(Br)o2)cc1	n	x	n	n	n
O=C(CCCN1C(=O)/C(=C/c2cccc(Br)c2)SC1=S)N1CCOCC1	n	n	n	n	n
Cc1cc(C(=O)OCC(=O)NCc2ccco2)c(C)n1-c1ccc(F)cc1	n	n	3.7µM	n	2.1µM
COc1ccccc1/C=C/C=N/n1c(-c2ccc(Cl)cc2)n[nH]c1=S	n	n	n	n	u
CN(C)C(=O)CSc1cccc2cccnc12	n	n	5.2µM	n	u
SMILES	Mito fusion yeast	A-T KAP1 phos	SW480 rereplic	a7 integrin act	MCF10A rerep
CCc1ccc(-c2nc(C(N)=O)c3[nH]c(=O)n(-c4ccccc4OC)c3n2)cc1	n	n	9.2µM	n	u
CCOC(=O)c1ccc(NC(=O)c2ccccc2[N+](=O)[O-])cc1	n	n	n	n	n
COc1ccccc1N1CCN(C(=O)c2noc(C)c2[N+](=O)[O-])CC1	n	n	u	n	u
CC(C)c1c(C(=O)N/N=C/c2ccccc2OCc2c(F)cccc2Cl)nnn1-c1nonc1N	n	n	9.2µM	n	u
C[C@H]1CCCCO[C@H](CN(C)Cc2ccc(C(=O)O)cc2)[C@@H](C)CN([C@@H](C)CO)C(=O)c2cc(NS(=O)(=O)c3cn(C)cn3)ccc2O1	x	x	x	n	x
C/C(Cl)=C\Cn1c(NCCc2ccccc2)nc2c1c(=O)n(C)c(=O)n2C	n	n	n	n	18µM
CCOC(=O)c1nc2sc(C)c(C)c2c(=O)[nH]1	n	n	n	n	n
O=C1c2cc([N+](=O)[O-])cc3cc([N+](=O)[O-])cc(c23)C(=O)N1c1ccccn1	n	n	21µM	n	u
N#C/C(=C\c1ccccc1C(F)(F)F)C(=O)Nc1ccccc1	n	n	n	n	n
COc1ccc(-c2nc3c4c(ncn3n2)-c2ccccc2CC42CCCC2)cc1	n	n	n	n	n
Cc1[nH]nc(-c2ccc(OCc3cnn(-c4ccccc4)c3)cc2O)c1Oc1ccc(F)cc1	n	n	n	n	u
O=C(CCCN1CCOCC1)c1ccc2c(c1)OCCO2	n	n	n	n	u
CC1=CC(=O)C(C(C)C)=C/C1=C(\c1cc(C(C)C)c(OP(=O)(O)O)cc1C)c1ccccc1C(=O)O	n	n	u	n	21µM
CC(=O)[C@@]1(O)CC[C@H]2[C@@H]3C[C@H](C)C4=CC(=O)CC[C@]4(C)[C@H]3CC[C@@]21C	n	n	n	x	n
CCCCN(C(=O)c1cc(S(=O)(=O)N2CCCCC2)ccc1Cl)c1c(N)n(CCC)c(=O)[nH]c1=O	x	x	n	n	n
O=[N+]([O-])c1cc(-c2ncccn2)c([N+](=O)[O-])s1	n	n	21µM	n	7.3µM
COC(=O)/C=c1/s/c(=C(/C#N)C(=O)N2CCCCC2)n(-c2ccccc2)c1=O	n	n	0.326µM	n	n
O=C(Nc1ccc(F)cc1F)c1csc(-c2ccccc2)n1	n	n	u	n	u
COc1ccc(/C=C/c2c(-c3cccc(C)c3)oc3ccc(N4CCOCC4)cc23)cc1	x	x	n	n	9.2µM
COc1ccc(NS(=O)(=O)c2cccc(C(=O)N3CCN(S(=O)(=O)c4ccccc4)CC3)c2)cc1	x	x	n	n	n
O=[N+]([O-])c1ccc(NN=Cc2ccc3c(c2)OCO3)nc1	x	x	u	n	u
CCCCN(C)CCNC(=O)CCNC(=O)Cn1ccc2ccccc2c1=O	18µM	n	n	n	n
N#C/C(=C/c1ccc(N2CCCCCC2)o1)c1cccc(F)c1	n	u	u	n[7.66 µM]	u
Oc1cccc(-c2nc3c4c(ncn3n2)-c2ccccc2CC42CCCC2)c1	n	n	n	n	2.1µM
C#CCN(C[C@H]1[C@H](OC(=O)Nc2c(C)noc2C)[C@H](OC(=O)Nc2c(C)noc2C)C[C@H]2C(=O)N(c3ccccc3)C(=O)[C@@H]12)S(=O)(=O)c1ccc(C)cc1	x	x	x	n	x
O=S(Cc1ccc(Br)cc1)Cc1nnc(SCc2ccc(Br)cc2)n1-c1ccccc1 (stereo not drawn)	n	n	u	u	23µM
O=C1NN(c2ccc(F)c(Cl)c2)C(=O)/C1=C\c1cccc(OC(=O)c2cccs2)c1	n	n	n	n	15µM
Nc1c(C(=O)NCCN2CCOCC2)c2nc3ccccc3nc2n1-c1cccc(F)c1	n	n	16µM	n	18µM
Cc1ccc(-c2csnn2)cc1	n	n	n	10µM	n
CN(C)c1cccc2c(S(=O)(=O)N3CCOCC3)cccc12	n	n	n	n	n
